# Laboratory results from PubChem BioAssay (EPA / NIEHS).
# The source made the active and inactive calls. The calls were made as follows: active = hit-call score of the fitted dose curve at least 0.9, where 1 is the maximum; inactive = score below 0.9. Peptide text beside a SMILES is read from it.
# Assay: ATG_PXRE_CIS: Attagene CIS-FACTORIAL HepG2 Assay for human Pregnane X Receptor Element (PXRE) (AID 2282957)
# Conditions: HepG2 Attagene CIS-FACTORIAL PXRE reporter, mRNA; actives raise or lower the signal
# Protocol: ATG_CIS is a cell-based, multiplexed-readout assay that uses HepG2, a human liver cell line, with measurements taken at 24 hours after chemical dosing in a 24-well plate.ATG_PXRE_CIS is one of 52 assay component(s) measured or calculated from the ATG_CIS assay. It is designed to make measurements of mRNA induction, a form of inducible reporter, as detected with fluorescence intensity signals by Reverse transcription polymerase chain reaction (RT-PCR) and Capillary electrophoresis technology.Data from the assay component ATG_PXRE_CIS was analyzed into 1 assay endpoint. This assay endpoint, ATG_PXRE_CIS, was analyzed with bidirectional fitting relative to DMSO as the negative control and baseline of activity. Using a type of inducible reporter, measures of mRNA for gain or loss-of-signal activity can be used to understand the reporter gene at the transcription factor-level as they relate to the gene NR1I2. Furthermore, this assay endpoint can be referred to as a primary readout, because this assay has produced multiple assay endpoints where this one serves a reporter gene function. To generalize the intended target to other relatable targets, this assay endpoint is annotated to the nuclear receptor intended target family, where the subfamily is non-steroidal.
# Human liver HepG2 cells are transiently transfected with multiple reporter transcription units (MRTUs) in 6-well plates using FuGene 6 reagent (Roche; 3 ml FuGene/1 mg DNA). The MRTU constructs are regulated by a cis-regulating element (promoter). […] A major difference between the CIS and TRANS system is that in CIS activities of endogenous TFs are measured, whereas the TRANS assay evaluates changes in activities of exogenous, chimeric NR-Gal4 proteins. […] At the end of 24 hour incubation, total RNA was isolated using TriZol reagent (Invitrogen). The isolated RNA is then reverse-transcribed using oligo(dT) primer and Mo-MLV reverse transcriptase (Invitrogen) with DNAse I (Ambion) treatment for 30 min. The one-tenth of the produced cDNA was amplified by PCR using Taq DNA polymerase (Invitrogen) and two reporter sequence-specific primers. The PCR products were fluorescently labeled by primer extension with 6-arboxyfluorescein (6-FAM) 5'-labeled reporter sequence-specific primer (2 min at 95 C, 20 s at 68 C and 10 min at 72 C) and these products were digested with 5U of HpaI (New England Biolabs) for 2h at 37 C. The fragments were purified using Qiaquick PCR columns (Qiagen), analyzed on an ABI 3130xL genetic analyzer (Applied Biosystems) with peak positions identified by using a set of X-rhodamine (ROX)-labeled MapMarker1000 molecular weight standards (BioVentures). The raw capillary electrophoresis data was processed using Attagraph software (Attagene).
Compound,AC50,outcome
O=c1c(O)c(-c2ccc(O)cc2O)oc2cc(O)cc(O)c12,26.5 µM (active),–
CC(=O)OC(C)c1ccccc1 (stereo not given),37.6 µM (active),–
CCN1CN(CC)CN(CC)C1,119 µM (active),–
CC(=O)OC/C=C(/C)CCC=C(C)C,–,inactive
COc1ccc(C(=O)c2ccccc2)c(O)c1,26.7 µM (active),–
CCCC1CCCC(=O)O1 (stereo not given),–,inactive
CC(C)(C)N,–,inactive
CCOc1ccc(NC(N)=O)cc1,–,inactive
C[Si](C)(C)N[Si](C)(C)C,–,inactive
CCCCCCCCCCCCCC(=O)OC(C)C,–,inactive
COC(C=C(C)CCC=C(C)C)OC,21.7 µM (active),–
Oc1c(Cl)cc(Cl)c(Cl)c1Cl,26.5 µM (active),–
CC1=CC=C(C(C)C)CC1,3.61 µM (active),–
c1ccc2c(c1)[nH]c1ccccc12,9.54 µM (active),–
Nc1ccc(O)c([N+](=O)[O-])c1,–,inactive
CC1=CP(=O)(c2ccccc2)CC1 (stereo not given),27.6 µM (active),–
Cc1ccc(S(=O)(=O)N=C=O)cc1,–,inactive
CCCCCCO,–,inactive
Fc1ccc(Br)cc1,–,inactive
CC(CC=O)CC(C)(C)C (stereo not given),8.08 µM (active),–

Compound,AC50,outcome
O=C(Nc1ccccc1)c1cc(Cl)ccc1O,25.6 µM (active),–
CCCC(CC)c1ccccc1 (stereo not given),36.2 µM (active),–
CCCCC/C=C\C/C=C\CCCCCCCC(=O)O,64.1 µM (active),–
C=CC(C)(CCC=C(C)C)OC(=O)C=Cc1ccccc1 (stereo not given),1.82 µM (active),–
C=C(C)C(=O)OCCCCCCCCCCCC,30.9 µM (active),–
COC(=O)[C@H](Cc1ccccc1)NC(=O)[C@@H](N)CC(=O)O (H-Asp-Phe-OMe),–,inactive
CC(C)(CO)COC(=O)C(C)(C)CO,–,inactive
COc1ccc(C(=O)/C(Br)=C\C(=O)O)cc1,–,inactive
CC(C)CC(=O)OCc1ccccc1,–,inactive
CCCCCCCCCCCCc1ccc(O)cc1,1.53 µM (active),–
CC(C)OC(=O)c1ccccc1,–,inactive
CC(C)c1ccc2ncccc2c1,27.9 µM (active),–
CC(CCC(=O)O)(c1ccc(O)cc1)c1ccc(O)cc1,27.5 µM (active),–
C=C(C)C(=O)OCCOC(=O)C(=C)C,–,inactive
N#Cc1ccc(C2CCCc3cncn32)cc1 (stereo not given),23.9 µM (active),–
CC(=O)/C=C/C1C(C)=CCCC1(C)C (stereo not given),5.09 µM (active),–
C=CCNCC=C,52.1 µM (active),–
CCCc1ccc(O)c(OC)c1,–,inactive
CC(C)(c1ccccc1)c1ccc(Nc2ccc(C(C)(C)c3ccccc3)cc2)cc1,2.03 µM (active),–
C1CNCCN1,–,inactive
